Source: PubChem BioAssay
An excerpt weighted towards active compounds, which were near 21% of everything screened.
VP16 counter: VP16 counterscreen qHTS for inhibitors of ROR gamma transcriptional activity; Drosophila S2 Gal4-VP16 UAS-luciferase, luminescence, 20 h; Potency, µM (series often up to 53.6 µM), for inactives: at the highest dose activity, negative = inhibition, actives largely listed as inhibitors; 310,000 tested, 3.5% active;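 further: Gal4-VP16 expression switched on by copper sulfate through the metallothionein promoter; potency means the concentration at half of the fitted maximal effect; nearly all actives have a fitted effect of over 50% in size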
TDP1 cell noCPT: qHTS for Inhibitors of human tyrosyl-DNA phosphodiesterase 1 (TDP1): qHTS in cells in absence of CPT. 420,000 tested, 15% active. Potency, µM (series often up to 46.2 µM), for the others: at the top dose activity change, negative = growth inhibition, usual class: inhibitors. DT40 Tdp1-/- hTDP1 cells, no CPT, ATP luminescence, 48 h; further: potency means the concentration at half of the fitted maximal effect; nearly all actives have a fitted effect of over 55% in size
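No-CPT arm: Tdp1-/-;hTDP1 DT40 cells (400/well) plus compounds, incubated ≥48 hr at 37 °C. Readout CellTiter-Glo luminescence.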
RORg inh: qHTS for inhibitors of ROR gamma transcriptional activity; Nuclear receptor ROR-gamma (Mus musculus), P51450; AID 2551, 2010; 310,000 tested, 5.4% active; Potency, µM (top dose mostly 53.6 µM), inactives show at the highest dose activity change, negative = inhibition, hits mostly inhibitors; Drosophila S2 Gal4-RORgamma UAS-luciferase reporter, 20 h; further: potency means the concentration at half of the fitted maximal effect; nearly all actives have a fitted effect of over 60% in size
Target sequence (P51450 whole entry, looked up, the tested form may be a part): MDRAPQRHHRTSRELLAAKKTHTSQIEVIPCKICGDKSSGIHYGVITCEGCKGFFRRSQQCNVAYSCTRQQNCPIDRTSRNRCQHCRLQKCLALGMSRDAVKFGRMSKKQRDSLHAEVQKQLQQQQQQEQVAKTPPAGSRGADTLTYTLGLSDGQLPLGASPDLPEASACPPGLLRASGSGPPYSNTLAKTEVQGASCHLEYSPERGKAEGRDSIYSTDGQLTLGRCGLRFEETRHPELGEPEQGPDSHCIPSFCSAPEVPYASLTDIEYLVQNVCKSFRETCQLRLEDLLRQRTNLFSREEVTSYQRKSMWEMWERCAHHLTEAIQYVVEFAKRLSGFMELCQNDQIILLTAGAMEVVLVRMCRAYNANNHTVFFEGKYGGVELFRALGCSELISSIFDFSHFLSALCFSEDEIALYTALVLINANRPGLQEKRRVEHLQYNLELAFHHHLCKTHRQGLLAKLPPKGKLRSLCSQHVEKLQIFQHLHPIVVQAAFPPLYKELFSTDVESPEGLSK
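ROR gamma transcriptional activity was tracked as Gal4-UAS luciferase output in stably transfected Drosophila Schneider cells, with compound added 1 hr before 700 uM copper sulfate induction and a 20 hr ambient-temperature incubation.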
IL1B secr inh: qHTS for Inhibitors of Inflammasome Signaling: IL-1-beta AlphaLISA Primary Screen; activity change, % at 57.5 µM; 360,000 tested, 4.7% active; THP-1 LPS/ATP IL-1B secretion, AlphaLISA, 16 h; hits give low values; AID 743279, 2014; in the data active means activity change below about -50%; inconclusive means mostly about -30% to -49%
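THP-1 cells pretreated 1 hr with compounds (up to 57.5 uM final), then stimulated with LPS (250 ng/mL final) plus ATP (1.25 mM final); secreted IL-1B measured by AlphaLISA after 16 hr, decreased signal indicating inhibition.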
DT40 TDP1 CPT: qHTS for Inhibitors of human tyrosyl-DNA phosphodiesterase 1 (TDP1): qHTS in cells in presence of CPT | chicken DT40 Tdp1-/-;hTDP1 cells + 20 nM CPT, ATP luminescence, 48 h | Potency, µM (top dose mostly 46.2 µM), for the others: top-dose activity change, negative = growth inhibition, usual class: inhibitors | 420,000 tested, 12% active | AID 686979, 2013; further: potency means the concentration at half of the fitted maximal effect; nearly all actives have a fitted effect of over 55% in size
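Chicken DT40 Tdp1-/- cells complemented with human TDP1, 400 cells/well, exposed to compounds plus 20 nM camptothecin for at least 48 h at 37 C; viability read as ATP content by CellTiter-Glo luminescence.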
ELG1 repair inh: qHTS screen for small molecules that inhibit ELG1-dependent DNA repair in human embryonic kidney (HEK293T) cells expressing luciferase-tagged ELG1 | HEK293T ELG1-luciferase reporter, luminescence, 16 h; DNA damage induced by 5-fluorouridine | Potency, µM (doses to about 46.1 µM), without a hit: at the highest dose activity change, negative = inhibition, usual class: inhibitors | 330,000 tested, 2.3% active | AID 504467, 2011; further: potency means the concentration at half of the fitted maximal effect; nearly all actives have a fitted effect of over 55% in size
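DMSO vehicle served as the neutral condition. Each well held 2,000 cells given 5-fluorouridine plus compound; after 16 hr at 37 °C/5% CO2, ONE-Glo was added and luciferase measured 30 min later.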
Numbers without * were called inactive; i = inactive; ? = inconclusive; nt = no result given; [ ] = dose if it differs, or a comment. Unless noted, the call rests on the fitted dose curve; in most records, active means well fitted curve in the direction sought with a large enough effect; inconclusive means small, poorly fitted or top-dose-only effect, or another doubt; inactive means no such curve, though single readings can be large; an effect the other way counts as inactive or inconclusive. On the % scale 0 is the no-effect control and ±100 the full control effect.

SMILES | VP16 counter | TDP1 cell noCPT | RORg inh | IL1B secr inh | DT40 TDP1 CPT | ELG1 repair inh
CN(C)S(=O)(=O)n1cc(/C=C(\NC(=O)c2ccccc2F)C(=O)NCCCn2ccnc2)c2ccccc21 | 0% | ? | -17% | ? | ? | ?
O=C(O)CCCC(=O)Nc1ccc2c(c1)oc1ccccc12 | ? | 21% | 11µM* | 53 | 2% | 2%
Cc1ccc(OCc2cc(C(=O)NC3CCOC3)no2)cc1C (stereo not drawn) | 12% | -4% | ? | 6 | -14% | ?
CCCc1nnc(NC(=O)C2CC(=O)N(C3CCCC3)C2)s1 (stereo not drawn) | 6% | -1% | -8% | -8 | -8% | 6%
O=C(NNc1c(Cl)cccc1Cl)c1sc2ccccc2c1Cl | nt | -24% | nt | nt | 9% | nt
COC(=O)N1CCC2(CCCN(C(=O)Nc3cccc(F)c3)C2)CC1 | -5% | -4% | -11% | nt | 0% | nt
Cc1nnc(SCc2nc(N)nc(Nc3ccccc3)n2)s1 | -8% | -4% | ? | -20 | -24% | ?
O=C(Nc1cc(C(F)(F)F)ccc1Cl)c1cc(-c2cccs2)nc2ccccc12 | nt | -29% | nt | nt | -11% | nt
CCCCN(C)C(=S)Nc1ccc(Oc2ccccc2)cc1 | ? | ? | 11µM* | 0 | -25% | 7%
COc1ccc(S(=O)(=O)N(C)c2ccc(C(=O)Nc3cccnc3)cc2)cc1OC | 1% | -11% | 36% | i | -14% | 21µM*
CCCOc1ccc(C(=O)NNC(=S)NC(C)=O)cc1 | 8% | 3.3µM* | 2% | 63 | 2.6µM* | 3%
CC1CCCC(C)N1CCCNC(=O)c1cc2c(s1)-c1ccccc1OC2 (stereo not drawn) | 1% | ? | -23% | -9 | ? | 17%
CCOC(=O)c1c(CSc2nc(C)cc(C)c2C#N)n(C)c2cc(Br)c(OC(C)=O)cc12 | -1% | 26µM* | -3% | 58 | ? | ?
COc1ccccc1CNS(=O)(=O)c1c(C(=O)N2CCC(C)CC2)c(C)n(C)c1C | nt | -23% | nt | nt | -10% | nt
Cc1ccc(S(=O)(=O)N(C)C)cc1NC(=O)COC(=O)COc1ccc2c(c1)CCC2 | nt | -6% | nt | 5 | -6% | -2%
O=C(NCc1ccccc1Cl)c1ccc2c(O)c(S(=O)(=O)c3ccccc3)c(=O)[nH]c2c1 | nt | 10% | nt | nt | 18% | nt
CC(C)CC1=C/C(=C/c2ccc(-c3ccccc3)o2)C(=O)O1 | 6% | 16µM* | 14% | 0 | ? | 21%
CC(=O)C1C(=O)C=C(c2ccco2)CC1c1ccccc1 (stereo not drawn) | 2% | 18µM* | -38% | -3 | ? | -4%
CC(=O)C(Cl)C(=O)Nc1ccccc1 (stereo not drawn) | ? | 4.1µM* | ? | -86* | 2.6µM* | -14%
O=C(C1CCCN(S(=O)(=O)c2ccc(F)cc2)C1)N(Cc1cccs1)C1CC1 (stereo not drawn) | 2% | 18µM* | ? | -14 | 13µM* | 12µM*
O=C(Cn1cc(C(=O)c2cccs2)c2ccccc21)NC1CCCCC1 | -1% | -15% | ? | -9 | -14% | ?
Fc1cccc(F)c1/C=N/NC(=S)Nc1cccnc1 | 3.5µM* | -11% | 1.3µM* | -7 | ? | -6%
O=C(CNC(=O)c1ccc(Br)o1)Nc1cccc(-c2cnc3ccccc3n2)c1 | -7% | 7.3µM* | 7% | 90 | ? | 1%
Cn1c(/C(C#N)=C(\O)c2ccc([N+](=O)[O-])cc2)nc2ccccc21 | 1% | 18µM* | 1% | 5 | ? | -10%
COc1ccc(C(C)(O)c2nc(-c3ccc(F)c(Cl)c3)cs2)cc1 (stereo not drawn) | nt | ? | nt | 29 | ? | nt
SMILES | VP16 counter | TDP1 cell noCPT | RORg inh | IL1B secr inh | DT40 TDP1 CPT | ELG1 repair inh
Cc1cccc(OCC(=O)NCC(=O)N/N=C/c2cc(Br)cc(Br)c2O)c1 | 6.3µM* | ? | 2µM* | 97 | ? | ?
CCc1ccc2nc(NC(=O)C3CCN(c4ncnc5sc(C)c(C)c45)CC3)sc2c1 | nt | ? | nt | 31 | ? | ?
CC(=O)C1=C(O)C(=CC=Cc2ccccc2)OC1=O | nt | 16µM* | nt | -2 | ? | nt
COc1ccc(NC(=O)CN(C)CC(=O)NCCc2ccc(F)cc2)cc1 | nt | 1% | nt | 1 | -1% | -2%
CC(NC(=O)CSc1ccccc1C(=O)O)C1CC2CCC1C2 (stereo not drawn) | 10% | 4% | -39% | -6 | 4% | 0%
Cc1ccc(S(=O)(=O)N2CCN(C(=O)c3c(C)nn(-c4ccccc4)c3Cl)CC2)cc1 | -10% | ? | 64% | -54* | ? | ?
O=C(Cn1c(=O)n(-c2ccccc2)c(=O)c2c3c(sc21)CCCC3)Nc1cccc(F)c1 | nt | -26% | nt | nt | ? | nt
Cc1ccccc1CN1C(=O)C(O)(CC(=O)c2ccccc2)c2cc(Cl)ccc21 (stereo not drawn) | nt | ? | nt | nt | -102% | nt
Fc1ccc(-c2csc3ncnc(N4CCc5ccccc5C4)c23)cc1 | 6% | ? | ? | -1 | 16µM* | ?
COc1ccc(S(=O)(=O)Nc2c(O)ccc3ccccc23)cc1OC | nt | -25% | nt | 15 | ? | nt
Fc1cccc(Cl)c1C1SCc2nc3ccccc3n21 (stereo not drawn) | nt | 15µM* | nt | 24 | 16µM* | nt
Cc1cc(S(=O)(=O)Nc2cccc(C(=O)O)c2)c(C)c(S(=O)(=O)c2ccccc2)c1 | nt | 0% | nt | nt | 6% | nt
COc1ccc(N(C)S(=O)(=O)c2cccc(C(=O)N3CCN(S(=O)(=O)c4ccc(C)cc4)CC3)c2)cc1 | -4% | ? | -21% | -15 | 26µM* | -28%
Cc1ccccc1CC(=O)Nc1ccc2c(c1)c(=O)n(C)n2-c1ccccc1F | nt | -23% | nt | -13 | ? | nt
COCCCNC(=S)NNC(=O)c1cc(-c2cccnc2)nc2ccccc12 | -27% | ? | -34% | 12 | 26% | -4%
Cc1ccc(C)c(CN2C(=O)c3ccccc3S(=O)(=O)c3ccc(C(=O)N(C)C4CCCCC4)cc32)c1 | nt | 21µM* | nt | nt | ? | nt
CSc1ccc(CN(C)Cc2nc3cc(C(F)(F)F)ccc3c(=O)[nH]2)cc1 | ? | ? | 13µM* | 10 | ? | -11%
O=C(c1ccc(-c2ccccc2)cc1)N1CCCC1 | -8% | -28% | -16% | 1 | -2% | ?
